Sampled rows, rich in hits. Any-hit rate of the full collection: about 7.3%.
SMN2 splice up: SMN2 splice variant enhancement. HEK293 SMN2-luciferase splicing reporter, luminescence, 30-36 h. Potency, µM (doses to about 46.1 µM), without a hit: top-dose activity change, positive = activation, most hits filed as activators. 2.8% of 210,000 active. AID 1458; also: % of control where 0% means no effect; nearly all actives have a fitted effect of over 55% in size
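HEK293 cells carry an SMN2 […]–luciferase reporter in which exon 7 inclusion puts luciferase in frame. Cells were plated 10-12 h before compound addition, then incubated 30-36 h at 37C. ONE-Glo luminescence was read; sodium butyrate at 4.5 mM final served as control.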
KinaseGlo FLuc: counter-screen: inhibitors of Kinase-Glo firefly luciferase; 0.28% of 200,000 active; Potency, µM (doses to about 38.3 µM), for inactives: at the highest dose activity change, negative = inhibition, hits mostly inhibitors; Kinase-Glo luciferase, ATP luminescence, 8 min; Q27757; AID 1379; also: % is scaled to controls: 0 for no effect and ±100 for the full control effect; nearly all actives have a fitted effect of over 60% in size
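Substrate mix (final 50 mM imidazole pH 7.2, 50 mM KCl, 7 mM MgCl2, 10 uM ATP, 0.01% Tween 20, 0.05% BSA) plus pin-tool compound, then Kinase-Glo detection mix; 8 min ambient, luminescence read.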
ELG1 genotoxic: induces genotoxicity in HEK293T cells with luciferase-tagged ELG1; 1.3% of 330,000 active; Potency, µM (series often up to 46 µM), for the others: at the top dose activity change, positive = activation, actives largely listed as activators; HEK293T ELG1-luciferase reporter, luminescence, 16 h; also: % of control where 0% means no effect; nearly all actives have a fitted effect of over 60% in size
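Screening used a luciferase reporter fused to human ELG1 in HEK293T cells. Luminescence was read on a CCD plate imager after 16 hr exposure and 30 min ONE-Glo incubation.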
NPC1 promoter act: activators of NPC1 promoter | Huh7 NPC1 promoter luciferase reporter, 24 h | 2.4% of 320,000 active | Potency, µM (series often up to 9.22 µM), for inactives: at the highest dose activation, usual class: activators; also: % of control where 0% means no effect; nearly all actives have a fitted effect of over 60% in size
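Compounds in DMSO were transferred onto Huh7 NPC1-luciferase reporter cells pre-incubated 2 h; after 24 h at 37 °C, Amplite reagent was dispensed and luminescence recorded 10 min later.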
Rab9 promoter act: Rab9 promoter activation. 2.8% of 320,000 active. AID 485297. Potency, µM (highest dose often 9.22 µM), without a hit: at the top dose activation, negative = inhibition, usual class: activators. Huh7 Rab9 promoter-luciferase reporter, luminescence, 24 h; also: % of control where 0% means no effect; nearly all actives have a fitted effect of over 60% in size
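Luminescence from Amplite-detected luciferase (10 minutes, ambient) reports Rab9 promoter activation. Before that, stable Rab9-luciferase Huh7 cells (1500/well, reduced-serum OP-MEM I plus 10% FBS) were exposed to compound for 24 hours at 37C.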
FLuc modulator: firefly luciferase modulation, counter-screen for miR-21 project; 6.9% of 360,000 active; purified FLuc, Km substrates, luminescence inhibition; Potency, µM (doses to about 57.5 µM), inactives show at the top dose activity change, negative = inhibition, hits mostly inhibitors; P08659;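 also: plate controls were vehicle for no effect and reference inhibitor for full effect; nearly all actives have a fitted effect of over 55% in size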
Target sequence (P08659 whole entry, looked up): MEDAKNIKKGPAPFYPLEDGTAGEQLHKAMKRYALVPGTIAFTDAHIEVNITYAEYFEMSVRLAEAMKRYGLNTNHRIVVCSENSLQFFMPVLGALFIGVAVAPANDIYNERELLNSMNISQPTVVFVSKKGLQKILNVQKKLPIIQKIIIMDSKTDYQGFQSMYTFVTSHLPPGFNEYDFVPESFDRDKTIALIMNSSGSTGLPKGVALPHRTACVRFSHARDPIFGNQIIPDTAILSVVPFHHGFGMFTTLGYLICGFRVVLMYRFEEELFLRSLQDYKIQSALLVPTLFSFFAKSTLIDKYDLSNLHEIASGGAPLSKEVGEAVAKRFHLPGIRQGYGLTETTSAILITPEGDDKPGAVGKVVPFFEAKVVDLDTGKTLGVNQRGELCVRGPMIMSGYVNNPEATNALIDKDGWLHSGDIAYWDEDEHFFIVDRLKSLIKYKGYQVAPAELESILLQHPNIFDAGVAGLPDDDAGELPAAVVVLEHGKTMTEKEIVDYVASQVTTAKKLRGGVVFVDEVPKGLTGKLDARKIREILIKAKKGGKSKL
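Purified P. pyralis luciferase (10nM final) with 10uM D-luciferin and 10uM ATP (Km levels) in 50mM Tris acetate pH 7.5, 10mM Mg acetate, 0.01% Tween-20, 0.05% BSA; qHTS 6-point titration, ~60 µM downward; luminescence read.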
Active calls of the source: *. Calls follow the shape of the dose curve; as a rule, active = well fitted curve in the direction sought with a large enough effect; inconclusive = small, poorly fitted or top-dose-only effect, or another doubt; inactive = no such curve, though single readings can be large; an effect the other way counts as inactive or inconclusive. Potency is read from the fitted curve at half-maximal effect.

`COc1ccc2nc(C)cc(Nc3ccc(N4CCN(C)CC4)cc3)c2c1` gave ELG1 genotoxic 15%, NPC1 promoter act -19%, Rab9 promoter act -25% and FLuc modulator -1%.
For Cc1ccc(CN2CCN(c3ncccn3)CC2)o1 the results were SMN2 splice up 7%, KinaseGlo FLuc -4%, ELG1 genotoxic 1%, NPC1 promoter act 0%, Rab9 promoter act 9% and FLuc modulator -2%.
Screening Cc1nc(NC(=O)c2ccc(Br)s2)sc1C(=O)N(C)C returned SMN2 splice up 11µM*, KinaseGlo FLuc 0%, ELG1 genotoxic 9.2µM*, NPC1 promoter act 3.2µM*, Rab9 promoter act 3.5µM* and FLuc modulator 7.6µM*.
`Cn1ncc(Br)c1C(=O)N/N=C/c1cccc(OC2CSC2)c1` gave SMN2 splice up -10%, KinaseGlo FLuc -6%, ELG1 genotoxic 2%, NPC1 promoter act -6%, Rab9 promoter act -13% and FLuc modulator -13%.
Screening Fc1ccccc1N1CCN(c2nc3ccccc3c3nc(-c4ccccc4)nn23)CC1 returned SMN2 splice up -1% and FLuc modulator 2%.
Cc1noc(C)c1CSCC(=O)N(C)CC(=O)Nc1cccc(F)c1 was read as ELG1 genotoxic -5%, NPC1 promoter act -4%, Rab9 promoter act 1% and FLuc modulator 3%.
`CN(C)c1ccc(Nc2nc3ccccc3n3nnnc23)cc1` gave SMN2 splice up -9% and FLuc modulator 6.7µM*.
`Cc1cc(NC(=O)CN2CCN(c3ncccn3)CC2)no1` gave SMN2 splice up -8%, KinaseGlo FLuc 2%, ELG1 genotoxic 2%, NPC1 promoter act 1%, Rab9 promoter act 3% and FLuc modulator 3%.
For CC(C)c1cnc2c(c1SCC(=O)O)c(=O)n(C)c(=O)n2C the results were FLuc modulator -15%.
Screening COc1cc(OC)c(-c2nn3c(-c4ccco4)nnc3s2)cc1OC returned SMN2 splice up -9%, KinaseGlo FLuc -7%, ELG1 genotoxic 16%, NPC1 promoter act 14%, Rab9 promoter act -1% and FLuc modulator -1%.
Screening CCOC(=O)N1CCC(N2C(=O)c3ccccc3C2Nc2ccc3c(c2)OCCO3)CC1 (stereo not given) returned SMN2 splice up -25%, KinaseGlo FLuc -6%, ELG1 genotoxic inconclusive, NPC1 promoter act 1%, Rab9 promoter act 11% and FLuc modulator 21µM*.
S=C(c1ccc(-c2ccc(Cl)cc2Cl)o1)N1CCCCC1 was read as SMN2 splice up 13µM*, KinaseGlo FLuc 3%, ELG1 genotoxic inconclusive, NPC1 promoter act inconclusive, Rab9 promoter act 2.8µM* and FLuc modulator 4.8µM*.
`O=C(O)c1cc(C2CC2)nn1-c1ccccc1` gave SMN2 splice up 5%, KinaseGlo FLuc 0%, ELG1 genotoxic 13%, NPC1 promoter act -2%, Rab9 promoter act 2% and FLuc modulator 0%.
`COc1ccccc1OCCSc1nc2ccccc2n1CC(N)=O` gave ELG1 genotoxic 3%, NPC1 promoter act -3%, Rab9 promoter act 5% and FLuc modulator 15µM*.
For Cc1cccc(-n2nnc(C(=O)N3CCc4ccccc4C3)c2N)c1 the results were SMN2 splice up -13%, KinaseGlo FLuc -6%, ELG1 genotoxic 2%, NPC1 promoter act 23%, Rab9 promoter act 25% and FLuc modulator 15µM*.
Nc1ccc(C(=O)Oc2ccc([N+](=O)[O-])cc2)c(O)c1 was read as ELG1 genotoxic -1%, NPC1 promoter act -2%, Rab9 promoter act 2% and FLuc modulator 15µM*.
Screening CN1C(=O)CSc2ccc(NC(=O)Nc3ccccn3)cc21 returned SMN2 splice up inconclusive, KinaseGlo FLuc -6%, ELG1 genotoxic 4%, NPC1 promoter act inconclusive, Rab9 promoter act 2.8µM* and FLuc modulator 3µM*.
For COc1ccccc1C(=O)N(CCC1CCCN1C)c1nc2ccccc2s1 (stereo not given) the results were SMN2 splice up -14%, KinaseGlo FLuc -8%, ELG1 genotoxic inconclusive, NPC1 promoter act -3%, Rab9 promoter act -4% and FLuc modulator 4.8µM*.
CCOc1ccc2nc(NC(=O)c3cnc(C)cn3)sc2c1 was read as SMN2 splice up -27%, KinaseGlo FLuc -6%, ELG1 genotoxic 0%, NPC1 promoter act 24%, Rab9 promoter act 18% and FLuc modulator 6µM*.
Screening O=C(Nc1nc(-c2ccccn2)cs1)c1ccc2c(c1)OCCO2 returned ELG1 genotoxic inconclusive, NPC1 promoter act 2.8µM*, Rab9 promoter act 1.8µM* and FLuc modulator 1.1µM*.
COc1ccc(Br)cc1/C=N/N1C(=O)CSC1=S was read as ELG1 genotoxic 0%, NPC1 promoter act 7%, Rab9 promoter act 11% and FLuc modulator 0%.
CCN(CC)S(=O)(=O)c1cc(-c2nnc(-c3ccc(Br)cc3)o2)ccc1Br was read as SMN2 splice up -62%, KinaseGlo FLuc 1%, ELG1 genotoxic 0%, NPC1 promoter act -4%, Rab9 promoter act -5% and FLuc modulator -7%.
Screening O=C(COC(=O)/C=C/c1ccc([N+](=O)[O-])cc1)NCc1ccc2c(c1)OCO2 returned ELG1 genotoxic -2%, NPC1 promoter act 0%, Rab9 promoter act 0% and FLuc modulator 0%.
CC(=O)Nc1ccc(S(=O)(=O)Nc2cccc(-c3csc(C)n3)c2)cc1 was read as KinaseGlo FLuc 0%, ELG1 genotoxic -5%, NPC1 promoter act -6%, Rab9 promoter act -10% and FLuc modulator -8%.
For Cc1ccc(-c2onc3ccc(C4OCCO4)cc23)cc1 the results were SMN2 splice up -1%, KinaseGlo FLuc -1%, ELG1 genotoxic 10%, NPC1 promoter act 27%, Rab9 promoter act inconclusive and FLuc modulator 7.6µM*.
`CCOC(=O)c1ccc2nc(Nc3nc4ccc(F)cc4s3)sc2c1` gave SMN2 splice up -61%, KinaseGlo FLuc 2%, ELG1 genotoxic -10%, NPC1 promoter act -31%, Rab9 promoter act -39% and FLuc modulator inconclusive.

Compound activity: PubChem BioAssay, National Center for Advancing Translational Sciences (NCATS)
